About 13,000 (27%) of roughly 48,000 compounds showed an effect of 50% or more. This is one part of the list.
The compounds below were run on Wolbachia pipientis (assay: Anti-Wolbachia Cell-Based Screen). Details: 5 µM.
Format: functional
Parameters: scale not given: in the data most compounds retested in dose-response had high values

First: O=C(CCCNc1ncccn1)N1CCCC(n2cccn2)C1 (stereo not given)
Second: Cc1nccn1C1CCCN(C(=O)CCCNc2ncccn2)C1 (stereo not given)
The “Percent Effect” value of the first is lower: 2.216% for the first, 106.9% for the second.

Compared with `CCc1nccn1C1CCCN(C(=O)CCCNc2ncccn2)C1` (stereo not given), `Cc1nc(C)n(C2CCCN(C(=O)CCCNc3ncccn3)C2)n1` (stereo not given) is higher in “Percent Effect” value: 1.367% for the first, 110% for the second.

Going from `CNS(=O)(=O)CC(=O)N(C1CC1)C1Cc2ccccc2C1` to `CS(=O)(=O)N1CC[C@H]2O[C@H](C(=O)NCCc3ccccn3)CC[C@H]21.O=C(O)C(F)(F)F`, the “Percent Effect” value rises from 0.4054% to 2.249%.

First: Cc1cnc(C(=O)N2CCCN(Cc3csc(C)n3)CC2)cn1
Second: Cc1cnc(C(=O)N2CCN(Cc3csc(C)n3)CC2)cn1
The “Percent Effect” value of the first is lower: 7.438% for the first, 75.58% for the second.

First: Cc1ncsc1C(=O)N1CCN(Cc2cscn2)CC1
Second: Cc1ncsc1C(=O)N1CCCN(Cc2cscn2)CC1
The “Percent Effect” value of the first is higher: 129.9% for the first, -2.478% for the second.

Going from `Cc1ncsc1C(=O)N1CCCC(c2nccn2Cc2cscn2)C1` (stereo not given) to `Cc1nc(CN2CCN(C(=O)c3scnc3C)CC2)cs1`, the “Percent Effect” value rises from -18.71% to 142.4%.

Going from `CC(Cc1ccccn1)N(C)C(=O)c1ncc[nH]1` (stereo not given) to `Cc1ccccc1OCCN(C)Cc1noc(CC(C)C)n1`, the “Percent Effect” value falls from -16.95% to -23.34%.

First: COCCn1cnc(-c2cc(C(=O)NC(C)C)c3ccccn23)c1
Second: COc1ncccc1C1CC(=O)NCc2nc3ccccn3c21 (stereo not given)
The “Percent Effect” value of the first is higher: -8.086% for the first, -11.47% for the second.

Going from `O=C(CNc1cccc(S(=O)(=O)C(F)F)c1)Nc1ccccc1` to `Cc1cc(C)c(S(=O)(=O)Nc2ccccc2CC(F)(F)F)cc1C(=O)O`, the “Percent Effect” value falls from 9.714% to 3.88%.

First: CC(C)n1ncc2c1NC(=O)CC21C(=O)Nc2c(Cl)cccc21 (stereo not given)
Second: O=C1CC(N(C(=O)c2ccc3[nH]c4c(c3c2)CCCC4)C2CC2)C(=O)N1 (stereo not given)
The “Percent Effect” value of the first is lower: -6.68% for the first, 7.465% for the second.

Compared with `Cc1ccc(S(=O)(=O)NCC2(O)CCOc3ccccc32)s1` (stereo not given), `OC1CCN(c2ccc(CNc3nc4ccccc4s3)cc2F)CC1` is lower in “Percent Effect” value: 0.721% for the first, -3.16% for the second.

Compared with `Cc1cc(C)c(CNC(=O)N2CCC(N3CCNC3=O)CC2)c(C)c1`, `CN(C)CCCN(C)c1nccc(N2CCN[C@H]3CS(=O)(=O)C[C@H]32)n1` is lower in “Percent Effect” value: -1.308% for the first, -10.75% for the second.

First: COc1cccc(-c2noc(-c3ccc(N4CC(N)C4)nc3)n2)c1OC
Second: NCCC1CN(Cc2cnc3c(-c4ccccc4)cnn3c2)CCO1 (stereo not given)
The “Percent Effect” value of the first is lower: 0.2823% for the first, 4.404% for the second.

First: O=C(NCc1ccco1)[C@H]1CC[C@@H]2[C@@H](CCN2Cc2cccnc2)O1.O=C(O)C(F)(F)F.O=C(O)C(F)(F)F
Second: O=C(NCc1cccnc1)[C@H]1CC[C@@H]2[C@@H](CCN2c2ncccn2)O1.O=C(O)C(F)(F)F.O=C(O)C(F)(F)F
The “Percent Effect” value of the first is lower: -10.47% for the first, -7.451% for the second.

Compared with `Cn1cc(CN2CC[C@H]3O[C@H](C(=O)Nc4cnccn4)CC[C@H]32)cn1.O=C(O)C(F)(F)F`, `O=C(Nc1cnccn1)[C@H]1CC[C@@H]2[C@@H](CCN2Cc2ccoc2)O1.O=C(O)C(F)(F)F` is lower in “Percent Effect” value: 123.6% for the first, 111.7% for the second.

Going from `O=C(NCCc1ccccn1)[C@@H]1CC[C@@H]2[C@@H](CCN2Cc2ccoc2)O1.O=C(O)C(F)(F)F.O=C(O)C(F)(F)F` to `O=C(NCc1cccs1)[C@H]1CC[C@@H]2[C@@H](CCN2Cc2ccoc2)O1.O=C(O)C(F)(F)F`, the “Percent Effect” value falls from 100.1% to 94.68%.

First: O=C(O)C(F)(F)F.O=C([C@@H]1CC[C@@H]2[C@@H](CCN2Cc2ccoc2)O1)N1CCCC1
Second: Cn1cc(CN2CC[C@H]3O[C@H](C(=O)NCc4ccco4)CC[C@H]32)cn1.O=C(O)C(F)(F)F
The “Percent Effect” value of the first is higher: 8.52% for the first, -21.14% for the second.

Compared with `O=C(NCc1cccs1)[C@H]1CC[C@@H]2[C@@H](CCN2c2ncccn2)O1.O=C(O)C(F)(F)F`, `Cn1cc(CN2CC[C@H]3O[C@@H](C(=O)NC4CC4)CC[C@H]32)cn1.O=C(O)C(F)(F)F.O=C(O)C(F)(F)F` is lower in “Percent Effect” value: 16.99% for the first, 2.978% for the second.

Going from `C[C@@H]1CN(Cc2ccc(-c3ccncc3)cc2F)CC(C(N)=O)O1` (stereo not given in full) to `Fc1ccc(-c2nnc(CN3CCCC3Cn3cccn3)o2)cc1` (stereo not given), the “Percent Effect” value rises from -2.76% to 88.78%.

First: Clc1snnc1CN1CCCCC1Cn1cncn1 (stereo not given)
Second: CCc1nnc(CN2CCCCC2Cn2cncn2)o1 (stereo not given)
The “Percent Effect” value of the first is lower: -4.6% for the first, 78.77% for the second.

First: Cc1nc(C2CCCN2Cc2nnc(Cc3ccccc3)o2)no1 (stereo not given)
Second: CCc1nc(C2CCCN2Cc2nnc(Cc3ccccc3)o2)no1 (stereo not given)
The “Percent Effect” value of the first is lower: -12.76% for the first, 6.131% for the second.

Going from `c1ccc(Cc2nnc(CN3CCCC3Cn3cccn3)o2)cc1` (stereo not given) to `c1ccc(Cc2nnc(CN3CCCCC3Cn3cncn3)o2)cc1` (stereo not given), the “Percent Effect” value falls from 131.9% to 108.9%.

Going from `Cc1nc(C)n(CC2CCCCN2CCCS(C)(=O)=O)n1` (stereo not given) to `CCc1nnc(CN2CCCCC2Cn2nc(C)nc2C)o1` (stereo not given), the “Percent Effect” value rises from 12.99% to 93.98%.

Compared with `Cc1cnn(CC2CCCCN2CCn2cncn2)c1` (stereo not given), `Cc1nc(C)n(CC2CCCCN2Cc2cnc(C)s2)n1` (stereo not given) is higher in “Percent Effect” value: -5.934% for the first, 97.07% for the second.

Going from `Cc1nc(C)n(CC2CCCCN2Cc2nnc(C3CC3)o2)n1` (stereo not given) to `Cc1nc(C)n(CC2CCCCN2Cc2cscn2)n1` (stereo not given), the “Percent Effect” value rises from 1.656% to 10.69%.

Going from `CS(=O)(=O)N1CCc2[nH]cnc2C12CCN(C(=O)c1ccc[nH]1)CC2` to `O=C(c1cc2c([nH]c1=O)CCC2)N1CCCC1c1ccc(F)cc1` (stereo not given), the “Percent Effect” value rises from 5.069% to 20.74%.

Going from `COCCNC(=O)NCCn1nc(C(F)(F)F)n(C)c1=O` to `O=C(NCC1CC1)c1n[nH]c2c1CNCC2.O=C(O)C(F)(F)F.O=C(O)C(F)(F)F`, the “Percent Effect” value falls from 0.0676% to -32.44%.

Going from `CC1(C)CN(Cc2c[nH]c(CC3CCCC3)n2)CC[C@]1(C)O` to `Cc1nc(C)n(CC2CCCN2Cc2cnc(C)s2)n1` (stereo not given), the “Percent Effect” value rises from -6.969% to -0.1768%.

First: c1cnc2c(c1)nc1n2[C@@H](CNCc2nccs2)COC1
Second: Fc1ccc(-c2cnc(CN3CCCC3Cn3cccn3)o2)cc1 (stereo not given)
The “Percent Effect” value of the first is higher: -1.802% for the first, -6.963% for the second.

Going from `OCC(O)CSCc1cc(Cl)ccc1Cl` (stereo not given) to `CC(=O)NC(c1cc(F)ccc1F)C1CC1` (stereo not given), the “Percent Effect” value rises from -6.234% to 0.9467%.

First: O=C(NC1CCCc2c1[nH]c1ccc(F)cc21)c1n[nH]c2c1CCCC2 (stereo not given)
Second: O=C(NC1CCCc2c1[nH]c1ccc(F)cc21)c1n[nH]c2c1CCC2 (stereo not given)
The “Percent Effect” value of the first is lower: 120.6% for the first, 132.4% for the second.

Going from `Cc1ccc(F)cc1NC(=O)CNc1cccc2c1CCCC2` to `CC(=O)NC1CCCc2c1[nH]c1ccc(F)cc21` (stereo not given), the “Percent Effect” value rises from -15.05% to 97.09%.

In the case of `O=C(NC1CCC1)c1n[nH]c2c1CNCC2`, the “Percent Effect” value is reported as -9.631%.

From ChEMBL document CHEMBL3988442, “University of Dundee, Small-Polar-MMV Screening Library” (2021)
